Measured values published in ChEMBL document CHEMBL3988442, “University of Dundee, Small-Polar-MMV Screening Library” (2021).
For some of these results: Results with a measured potency or affinity are listed apart.

Key:
Parameters in all cases: scale not given: direction of the effect not stated beside the values
[1] = target: Protein translocase subunit SecA (Escherichia coli (strain K12)) (UniProt P10408); assay: Assay to Identify E. coli SecA ATPase Inhibitors; assay type: functional; settings: 30 µM
[2] = target: T1, Ubiquitin-activating enzyme e1, putative (Leishmania donovani (strain BPK282A1)) (UniProt E9BSI1); assay: Leishmania donovani Ubiquitin Activating Enzyme (LdE1); assay type: functional; settings: 30 µM
T1 sequence (whole entry): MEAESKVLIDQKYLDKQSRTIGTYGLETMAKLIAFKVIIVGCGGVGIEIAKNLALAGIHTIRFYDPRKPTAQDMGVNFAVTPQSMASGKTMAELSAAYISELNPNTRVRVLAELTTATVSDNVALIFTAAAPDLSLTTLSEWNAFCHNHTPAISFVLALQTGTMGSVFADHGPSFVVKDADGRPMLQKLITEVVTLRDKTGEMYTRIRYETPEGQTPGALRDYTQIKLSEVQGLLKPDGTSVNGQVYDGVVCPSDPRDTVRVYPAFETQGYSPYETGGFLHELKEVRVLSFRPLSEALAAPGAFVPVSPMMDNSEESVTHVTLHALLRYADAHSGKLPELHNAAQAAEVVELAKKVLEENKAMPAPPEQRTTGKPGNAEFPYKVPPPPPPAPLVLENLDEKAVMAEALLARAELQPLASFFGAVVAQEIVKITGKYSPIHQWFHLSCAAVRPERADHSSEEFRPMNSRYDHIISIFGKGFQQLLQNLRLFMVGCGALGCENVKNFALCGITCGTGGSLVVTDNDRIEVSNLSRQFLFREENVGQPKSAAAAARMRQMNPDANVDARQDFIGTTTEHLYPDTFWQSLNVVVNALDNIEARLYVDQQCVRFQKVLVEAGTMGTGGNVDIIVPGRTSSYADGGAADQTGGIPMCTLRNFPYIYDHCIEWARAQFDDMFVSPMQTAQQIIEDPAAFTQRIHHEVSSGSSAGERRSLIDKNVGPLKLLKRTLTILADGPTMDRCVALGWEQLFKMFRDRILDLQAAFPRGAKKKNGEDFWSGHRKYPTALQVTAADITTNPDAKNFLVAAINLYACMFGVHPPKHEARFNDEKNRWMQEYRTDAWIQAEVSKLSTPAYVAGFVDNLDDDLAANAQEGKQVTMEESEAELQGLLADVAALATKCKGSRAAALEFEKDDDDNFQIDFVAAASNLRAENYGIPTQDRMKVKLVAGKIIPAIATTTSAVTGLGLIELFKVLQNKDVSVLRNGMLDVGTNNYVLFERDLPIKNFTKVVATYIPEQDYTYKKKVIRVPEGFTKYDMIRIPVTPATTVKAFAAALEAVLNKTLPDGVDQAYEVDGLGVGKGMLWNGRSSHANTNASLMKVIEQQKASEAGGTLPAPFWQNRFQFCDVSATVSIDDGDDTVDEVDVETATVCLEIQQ

[3] = target: AMP-activated protein kinase, AMPK (Homo sapiens) (UniProt P54646+O43741+P54619+Q9UGJ0+Q9Y478+Q13131+Q9UGI9); assay: AMP-dependent Kinase enzyme assay. An in vitro enzyme assay that detects ADP turnover that is directly proportional to AMPK activity. This uses naive AMPK that is activated during the assay with MK-8722; assay type: functional; settings: 30 µM
[4] = target: Sialic acid-binding Ig-like lectin 9 (Homo sapiens) (UniProt Q9Y336); assay: Hs-Siglec9 ALPHAscreen SOP 20170721; settings: 10 µM
[5] = tested on: Trypanosoma cruzi; assay: Trypanosoma cruzi phosphomannomutase and mannose-1-phosphate guanylyltransferase assay; assay type: functional; settings: 10 µM
[6] = target: T2, Arginase-2, mitochondrial (Homo sapiens) (UniProt P78540); assay: in vitro enzyme assay to detect the production of urea directly proportional to the activity of Arginase II; assay type: functional; settings: 33.3 µM; further: in the data most compounds retested in dose-response had high values
T2 sequence (whole entry): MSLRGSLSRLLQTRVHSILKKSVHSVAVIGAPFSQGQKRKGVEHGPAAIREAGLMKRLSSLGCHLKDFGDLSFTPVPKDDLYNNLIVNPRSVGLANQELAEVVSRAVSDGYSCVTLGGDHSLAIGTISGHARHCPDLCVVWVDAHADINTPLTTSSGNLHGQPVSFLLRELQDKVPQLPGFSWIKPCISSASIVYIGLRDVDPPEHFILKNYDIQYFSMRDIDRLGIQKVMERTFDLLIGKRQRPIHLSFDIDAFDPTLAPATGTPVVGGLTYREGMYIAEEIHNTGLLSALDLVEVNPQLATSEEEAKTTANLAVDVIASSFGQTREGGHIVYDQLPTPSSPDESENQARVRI

[7] = target: T3, Proteasome subunit beta (Trypanosoma cruzi) (UniProt O96673); assay: Trypanosoma cruzi proteasome chymotrypsin-like activity (TcProtChymo) assay.; further: in the data most compounds retested in dose-response had high values; assay type: functional; settings: 9.37 µM
T3 sequence (whole entry): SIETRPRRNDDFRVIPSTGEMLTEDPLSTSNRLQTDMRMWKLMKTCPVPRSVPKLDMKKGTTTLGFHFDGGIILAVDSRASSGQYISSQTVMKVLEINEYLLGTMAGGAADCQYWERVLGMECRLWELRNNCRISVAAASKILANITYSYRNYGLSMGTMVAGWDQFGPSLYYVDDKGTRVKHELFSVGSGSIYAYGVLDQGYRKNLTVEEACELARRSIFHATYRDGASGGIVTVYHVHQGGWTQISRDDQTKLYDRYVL

[8] = species on record: Homo sapiens; assay: To identify inhibition of the IFN signalling (Jak-Stat) pathway via expression of an eGFP reporter gene under the control of an IFN-stimulated response element (ISRE) containing MxA promoter.; assay type: functional; settings: 30 µM
[9] = target: T4, Tyrosyl-tRNA synthetase, putative (Trypanosoma cruzi (strain CL Brener)) (UniProt Q4DSP6); assay: Trypanosoma cruzi tyrosyl tRNA synthetase (TcYRS) _High Tyrosine SOP; assay type: functional; settings: 30 µM; further: in the data most compounds retested in dose-response had high values
T4 sequence (whole entry): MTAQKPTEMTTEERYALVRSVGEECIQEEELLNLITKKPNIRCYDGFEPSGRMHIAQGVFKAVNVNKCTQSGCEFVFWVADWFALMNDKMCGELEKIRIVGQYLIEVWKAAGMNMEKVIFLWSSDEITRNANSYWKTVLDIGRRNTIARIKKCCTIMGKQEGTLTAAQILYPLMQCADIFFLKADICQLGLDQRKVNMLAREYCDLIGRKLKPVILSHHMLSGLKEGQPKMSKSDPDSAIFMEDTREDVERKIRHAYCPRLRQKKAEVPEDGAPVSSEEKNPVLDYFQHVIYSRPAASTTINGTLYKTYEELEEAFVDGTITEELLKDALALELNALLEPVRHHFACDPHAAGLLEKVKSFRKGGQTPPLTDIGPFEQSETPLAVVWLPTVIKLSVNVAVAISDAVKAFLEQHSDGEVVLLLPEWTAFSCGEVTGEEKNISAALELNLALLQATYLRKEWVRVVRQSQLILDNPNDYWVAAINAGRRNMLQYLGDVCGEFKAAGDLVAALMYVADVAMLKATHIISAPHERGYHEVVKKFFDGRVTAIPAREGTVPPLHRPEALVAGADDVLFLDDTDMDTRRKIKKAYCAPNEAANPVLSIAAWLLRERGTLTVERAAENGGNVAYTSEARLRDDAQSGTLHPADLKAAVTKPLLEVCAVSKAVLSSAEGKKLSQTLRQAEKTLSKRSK

[10] = target: T4, Tyrosyl-tRNA synthetase, putative (Trypanosoma cruzi (strain CL Brener)); assay: Trypanosoma cruzi tyrosyl tRNA synthetase (TcYRS) SOP; assay type: functional; settings: 30 µM
[11] = target: Chromo domain-containing protein 1 (Saccharomyces cerevisiae (strain ATCC 204508 / S288c) (Baker's yeast)) (UniProt P32657); assay: ScCHD-1 Enzyme Inhibition Assay; assay type: functional; settings: 30 µM; further: in the data most compounds retested in dose-response had high values
Chain of Chromo domain-containing protein 1 (Saccharomyces cerevisiae (strain ATCC 204508 / S288c) (Baker's yeast)) (P32657 whole entry, the tested form may be a part): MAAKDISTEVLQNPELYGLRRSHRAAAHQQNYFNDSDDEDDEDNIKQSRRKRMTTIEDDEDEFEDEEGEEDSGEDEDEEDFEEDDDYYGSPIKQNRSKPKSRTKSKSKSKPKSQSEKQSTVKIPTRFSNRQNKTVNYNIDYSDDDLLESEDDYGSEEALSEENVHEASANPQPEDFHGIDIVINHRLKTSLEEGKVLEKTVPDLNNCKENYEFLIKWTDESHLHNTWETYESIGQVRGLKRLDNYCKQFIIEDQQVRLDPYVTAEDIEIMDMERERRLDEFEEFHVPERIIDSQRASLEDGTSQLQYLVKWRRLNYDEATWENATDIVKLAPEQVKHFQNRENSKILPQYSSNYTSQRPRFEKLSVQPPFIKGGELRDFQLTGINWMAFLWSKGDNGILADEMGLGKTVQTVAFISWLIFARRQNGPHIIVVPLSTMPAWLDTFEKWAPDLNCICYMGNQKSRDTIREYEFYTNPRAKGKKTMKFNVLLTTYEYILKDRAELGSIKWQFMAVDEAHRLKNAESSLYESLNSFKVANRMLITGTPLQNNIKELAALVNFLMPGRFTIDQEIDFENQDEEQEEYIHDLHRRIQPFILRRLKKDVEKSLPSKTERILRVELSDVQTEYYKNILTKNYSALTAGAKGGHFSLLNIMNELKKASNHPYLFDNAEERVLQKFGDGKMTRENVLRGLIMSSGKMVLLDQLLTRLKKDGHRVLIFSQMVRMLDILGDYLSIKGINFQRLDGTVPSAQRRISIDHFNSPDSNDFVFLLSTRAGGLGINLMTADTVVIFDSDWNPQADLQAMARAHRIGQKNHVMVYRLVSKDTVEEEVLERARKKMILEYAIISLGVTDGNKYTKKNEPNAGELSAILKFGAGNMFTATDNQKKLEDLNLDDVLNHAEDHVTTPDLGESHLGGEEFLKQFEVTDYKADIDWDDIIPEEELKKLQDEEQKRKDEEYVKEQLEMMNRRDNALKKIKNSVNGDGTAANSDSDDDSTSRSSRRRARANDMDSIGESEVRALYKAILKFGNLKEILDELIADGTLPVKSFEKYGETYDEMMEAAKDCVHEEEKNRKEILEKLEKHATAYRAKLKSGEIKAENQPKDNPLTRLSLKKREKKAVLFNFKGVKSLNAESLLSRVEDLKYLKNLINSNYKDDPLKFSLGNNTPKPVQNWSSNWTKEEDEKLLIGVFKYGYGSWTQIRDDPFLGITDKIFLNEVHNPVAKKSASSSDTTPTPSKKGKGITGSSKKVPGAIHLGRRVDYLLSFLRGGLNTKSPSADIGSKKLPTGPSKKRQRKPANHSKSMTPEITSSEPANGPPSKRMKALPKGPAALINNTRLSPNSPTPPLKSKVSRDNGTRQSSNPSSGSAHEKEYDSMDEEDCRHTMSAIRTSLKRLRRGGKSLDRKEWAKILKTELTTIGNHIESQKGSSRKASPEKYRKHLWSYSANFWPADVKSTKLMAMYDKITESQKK

Chain of Sialic acid-binding Ig-like lectin 9 (Homo sapiens) (Q9Y336 whole entry): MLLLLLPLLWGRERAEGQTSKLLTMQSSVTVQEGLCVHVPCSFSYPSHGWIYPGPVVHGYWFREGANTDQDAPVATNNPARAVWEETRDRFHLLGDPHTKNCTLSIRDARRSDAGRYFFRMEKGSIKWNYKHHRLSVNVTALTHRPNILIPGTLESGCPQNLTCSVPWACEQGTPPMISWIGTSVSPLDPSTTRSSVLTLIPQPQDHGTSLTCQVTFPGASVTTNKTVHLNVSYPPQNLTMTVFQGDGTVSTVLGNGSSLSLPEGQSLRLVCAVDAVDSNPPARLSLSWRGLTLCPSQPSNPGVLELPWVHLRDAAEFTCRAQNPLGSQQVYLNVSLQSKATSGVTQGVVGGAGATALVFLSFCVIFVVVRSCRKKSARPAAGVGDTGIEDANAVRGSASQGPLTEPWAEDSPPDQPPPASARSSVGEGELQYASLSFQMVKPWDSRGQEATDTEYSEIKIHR
Chain of Protein translocase subunit SecA (Escherichia coli (strain K12)) (P10408 whole entry): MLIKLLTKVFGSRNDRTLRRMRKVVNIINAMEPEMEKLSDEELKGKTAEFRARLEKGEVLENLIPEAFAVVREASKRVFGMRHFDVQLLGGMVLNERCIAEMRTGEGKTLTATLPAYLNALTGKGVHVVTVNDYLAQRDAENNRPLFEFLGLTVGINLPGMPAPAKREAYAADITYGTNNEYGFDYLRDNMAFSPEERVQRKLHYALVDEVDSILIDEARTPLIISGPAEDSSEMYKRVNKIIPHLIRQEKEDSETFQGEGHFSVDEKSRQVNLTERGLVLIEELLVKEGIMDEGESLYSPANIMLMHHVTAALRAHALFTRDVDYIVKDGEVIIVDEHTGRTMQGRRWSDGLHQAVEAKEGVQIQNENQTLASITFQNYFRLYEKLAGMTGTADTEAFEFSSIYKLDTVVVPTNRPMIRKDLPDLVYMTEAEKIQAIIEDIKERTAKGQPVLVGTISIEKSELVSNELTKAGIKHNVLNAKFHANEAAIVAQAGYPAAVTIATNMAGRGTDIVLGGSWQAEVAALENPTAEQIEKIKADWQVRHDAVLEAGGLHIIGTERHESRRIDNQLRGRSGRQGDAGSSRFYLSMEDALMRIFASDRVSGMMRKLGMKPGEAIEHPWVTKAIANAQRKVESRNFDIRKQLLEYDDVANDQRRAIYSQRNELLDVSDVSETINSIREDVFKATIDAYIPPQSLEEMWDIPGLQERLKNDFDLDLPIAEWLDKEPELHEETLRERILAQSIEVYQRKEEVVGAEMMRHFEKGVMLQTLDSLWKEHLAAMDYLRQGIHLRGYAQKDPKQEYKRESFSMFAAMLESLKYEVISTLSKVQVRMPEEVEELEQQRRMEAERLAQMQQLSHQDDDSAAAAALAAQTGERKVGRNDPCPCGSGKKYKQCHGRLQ

Compound | Percent Effect [1] [%] | Percent Effect [2] [%] | Percent Effect [3] [%] | Percent Effect [4] [%] | Percent Effect [5] [%] | Percent Effect [6] [%] | Percent Effect [7] [%] | Percent Effect [8] [%] | Percent Effect [9] [%] | Percent Effect [10] [%] | Percent Effect [11] [%]
O=C(NCCNS(=O)(=O)c1ccc2c(c1)CCCC2)c1ccoc1 | -4.38 | 13.3 | -3.34 | 15.1 | 3.41 | 10.9 | 5.41 | 29.3 | 6.01 | 13.6 | 0.0598
Cc1nc(C2CCCCN2C(=O)c2ccccc2)ncc1C(=O)N(C)C (stereo unspecified) | 0.833 | -5.33 | 7.56 | 0.633 | -1.97 | 4.89 | 0.0881 | 10.8 | 1.06 | 1.28 | 0.34
CCOCCN1CCn2c(C)nnc2C1 | 2.73 | 19 | 2.63 | -1.98 | -5.03 | -3.23 | 13.9 | 11.9 | 4.17 | 12.7 | -27.4
N#Cc1ccc(OCCN2CCc3c(ncn3C3CC3)C2)cc1 | -3.1 | 23.4 | -12.7 | -6.96 | -1.31 | 0 | 7.26 | -0.819 | 13.6 | 9.76 | -10.1
CN(Cc1ccccn1)C1COC2(CCN(Cc3cccnc3)CC2)C1 (stereo unspecified) | -2.78 | 16 | -2.32 | -9.58 | 4.72 | 49.2 | 12.1 | 17.1 | 5.32 | 16.7 | -7.71
O=C(c1cccc2c1OCO2)N1CCCC1c1noc(C2CC2)n1 (stereo unspecified) | -5.41 | 5.06 | -1.36 | -1.04 | 10.5 | -3.42 | -2.38 | 5 | 4.43 | 11.4 | -6.85
CCOC(=O)CN1CCC(C(=O)c2cc(F)ccc2F)CC1 | -9.27 | -5.26 | -10.9 | 11.4 | 12.4 | -1.53 | 4.01 | 2.26 | 5.39 | 7.32 | -11.5
CCn1nc(-c2ccccc2F)ccc1=O | -4.01 | 0 | -2.64 | -3.3 | -9.29 | -12.7 | 4.55 | 11.8 | -1.07 | 8.64 | -2.39
Cn1ccc(CN2CCC(OCCc3ccccc3)CC2)cc1=O | -2.81 | 0 | -1.45 | -0.922 | -4.87 | 4.98 | -5.41 | 29.9 | 0.971 | 0 | 1.89
COCCc1noc(CN2CCCC(Cn3nc(C)nc3C)C2)n1 (stereo unspecified) | -3.69 | 16.2 | -5.81 | 6.95 | 0.472 | -7.62 | 3.6 | 8.21 | 10.3 | 23.5 | -11.8
CC(CCc1ccccc1)NC(=O)Nc1cnn(CC(N)=O)c1 (stereo unspecified) | -2.21 | 16.5 | -2.88 | 2.1 | -1.74 | -4.52 | 17.8 | 8.25 | 3.12 | 20.2 | -26.2
